Compound activity as filed in PubChem.
HT1080NT lethal: kills 2HG-producing HT-1080-NT fibrosarcoma cells; 360,000 compounds, 1.6% hits; Potency, µM (titrated, usually from 46.1 µM), without a hit: at the top dose activity, negative = less viability, actives largely listed as cytotoxic; HT-1080-NT fibrosarcoma viability, CellTiter-Glo ATP luminescence, 48 h;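 also: NT is the 2HG producing partner of a matched IDH1 knockdown line; potency is read from the fitted curve at half-maximal effect; 0% = DMSO-treated cells and -100% = media-only wells without cells; nearly all actives have a fitted effect of over 55% in size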
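750 cells/well, RPMI + 5% FBS; 2 h settle, compound pin-transfer, 48 h at 37 degrees C. CellTiter-Glo 10 min RT, luminescence. Normalized to DMSO and media-only wells.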
ELG1 DNA repair: inhibitors of ELG1-dependent DNA repair in HEK293T cells. HEK293T ELG1-luciferase reporter, luminescence, 16 h; DNA damage induced by 5-fluorouridine. Potency, µM (top dose mostly 46.1 µM), for inactives: at the top dose activity change, negative = inhibition, most hits filed as inhibitors. 330,000 compounds, 2.3% hits. AID 504467; also: potency is read from the fitted curve at half-maximal effect; nearly all actives have a fitted effect of over 55% in size
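5-Fluorouridine DNA damage + compound/DMSO, 2,000 cells/well, 16 h, 37 °C/5% CO2. ONE-Glo, 30 min RT, luminescence. Readout = decrease in reporter signal.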
TDP1 cell noCPT: qHTS for Inhibitors of human tyrosyl-DNA phosphodiesterase 1 (TDP1): qHTS in cells in absence of CPT; Potency, µM (titrated, usually from 46.2 µM), without a hit: at the highest dose activity change, negative = growth inhibition, usual class: inhibitors; DT40 Tdp1-/- hTDP1 cells, no CPT, ATP luminescence, 48 h; 420,000 compounds, 15% hits; also: potency is read from the fitted curve at half-maximal effect; nearly all actives have a fitted effect of over 55% in size
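DT40 Tdp1-/-;hTDP1 cells, no CPT (DMSO vehicle only), 400 cells/well; compounds pin-transferred; ≥48 hr, 37 °C; CellTiter-Glo 30 min RT dark, luminescence read.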
HT1080 IDH1KD tx: HT-1080 IDH1 knockdown cell toxicity (counter line); Potency, µM (doses to about 46.1 µM), without a hit: at the top dose activity, negative = toxicity, most hits filed as cytotoxic; 360,000 compounds, 2% hits; HT-1080 IDH1 knockdown viability, ATP luminescence, 48 h;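 also: potency is read from the fitted curve at half-maximal effect; 0% = DMSO wells and -100% = cell-free medium wells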
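Knockdown cells (IDH1KD HT-1080) received compounds 2 h after plating at 750 cells/well and were kept 48 h at 37 °C in 5% FBS RPMI. A CellTiter-Glo luminescence read gave % activity for curve fitting.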
TDP1 cell CPT: DT40-hTDP1 cell growth loss with CPT. chicken DT40 Tdp1-/-;hTDP1 cells + 20 nM CPT, ATP luminescence, 48 h. Potency, µM (top dose mostly 46.2 µM), for the others: at the top dose activity change, negative = growth inhibition, hits mostly inhibitors. 420,000 compounds, 12% hits. AID 686979; also: potency is read from the fitted curve at half-maximal effect; nearly all actives have a fitted effect of over 55% in size
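Chicken DT40 Tdp1-/- cells complemented with human TDP1, 400 cells/well, exposed to compounds plus 20 nM camptothecin for at least 48 h at 37 C; viability read as ATP content by CellTiter-Glo luminescence.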
IL-1B inflam inh: inflammasome signaling inhibition, IL-1 beta readout. THP-1 LPS/ATP IL-1B secretion, AlphaLISA, 16 h; stronger effect = lower value. activity change, % at 57.5 µM. 360,000 compounds, 4.7% hits; in the data active = activity change below about -50%; inconclusive = mostly about -30% to -49%
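Secreted IL-1B measured by AlphaLISA bead assay after 16 h compound exposure of THP-1 cells; compounds (final up to 57.5 uM) added 1 h before LPS (250 ng/mL) and ATP (1.25 mM) stimulation; lower signal means less secretion.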
* hit, by the source's call; u = inconclusive; x = no result shown; [ ] = another dose, or the depositor's remark. Most compounds without a hit are left out; they make up all but 19% or so of the library. Unless noted, calls follow the shape of the dose curve; as a rule, active = well fitted curve in the direction sought with a large enough effect; inconclusive = small, poorly fitted or top-dose-only effect, or another doubt; inactive = no such curve, though single readings can be large; an effect the other way counts as inactive or inconclusive. Unless noted, % is scaled to controls: 0 for no effect and ±100 for the full control effect.

SMILES	HT1080NT lethal	ELG1 DNA repair	TDP1 cell noCPT	HT1080 IDH1KD tx	TDP1 cell CPT	IL-1B inflam inh
Cc1cc(C)cc(Oc2c(C(F)(F)F)oc3c(CN4CCCC(C)C4)c(O)ccc3c2=O)c1 (stereo unspecified)	x	x	5%	x	7%	x
COc1ccc(C2NC(=S)NC3=C2CCCC3=C2SCCS2)cc1 (stereo unspecified)	9.2µM*	u	2.9µM*	6.5µM*	2.3µM*	-82*
CCOC(=O)c1csc(COc2ccc(OC)cc2)n1	-3%	u	-22%	0%	5%	28
COc1ccc(NC(=O)CCNS(=O)(=O)c2ccc3c(c2)CC(C)N3C(=O)C2CC2)cc1 (stereo unspecified)	4%	-6%	-28%	1%	u	36
COc1ccc(-c2ccc(F)cc2)cc1[C@H]1[C@H]2C=CC[C@@H](C)[C@@H]2C(=O)N1Cc1ccccc1	u	-20%	u	u	u	-5
CCc1nnc(NC(=O)[C@@H]2CCCN2C(=O)c2cccs2)s1	x	x	3%	x	4%	x
CC(=O)c1cccc(OCC(=O)N(Cc2ccco2)c2c(N)n(Cc3ccccc3)c(=O)[nH]c2=O)c1	7%	-10%	12%	6%	-8%	16
CCOC(=O)C1=CNS(=O)(=O)NC1c1ccccc1 (stereo unspecified)	3%	9%	-4%	6%	2%	30
COc1ccc(OC)c(Nc2nc(-c3ccc(C)cc3)nc3ccccc23)c1	x	x	-28%	x	u	x
O=C(CNC(=O)c1ccccc1F)NCc1ccccn1	12%	u	-4%	5%	1%	10
Cc1ccc(O)c(/C=N/NC(=O)c2[nH]ncc2Br)c1	2%	u	15µM*	-29%	-9%	-10
CCc1c(C)nc2cc(-c3ccc(OC)cc3)[nH]n2c1=O	-2%	u	15µM*	7%	21µM*	-6
COc1cc(NC(=O)CN2C(=O)COc3ccc(S(=O)(=O)N4CCCCC4)cc32)cc(OC)c1	-11%	5%	u	-1%	u	0
CCc1nn(CC(=O)N2CCCCCC2)c(=O)c2cc3ccccc3n12	0%	7%	u	1%	u	8
CCOc1ccc(NC(=O)c2ccc(NC(=S)NC3CCCCC3)cc2)cc1	-22%	u	u	u	21µM*	-24
O=C(NCCC1=CCCCC1)c1cc(S(=O)(=O)N2CCOCC2)ccc1F	1%	-3%	u	-6%	13µM*	15
CCN(c1ccccc1)S(=O)(=O)c1ccc2c(c1)OCCO2	5%	-1%	u	-1%	16µM*	55
CC1=NN(c2ccccc2)C(=O)/C1=C\c1cc(C)n(C)c1C	-1%	u	-26%	3%	-10%	-2
COc1ccc(Cl)cc1NS(=O)(=O)N1CCOCC1	12%	9%	20%	8%	-1%	8
O=C1CC(c2nc(-c3ccc(Cl)cc3)no2)CN1c1ccc2c(c1)OCCO2 (stereo unspecified)	x	x	-27%	x	-28%	x
C=CCS/C(N)=N\N=C\c1cc(Br)cc([N+](=O)[O-])c1O	-13%	-22%	7.3µM*	-17%	u	9
COc1cc2nc(Cl)nc(NC(C)C)c2cc1OC	-18%	x	16µM*	-10%	14µM*	x
CC1Cc2ccccc2N1C(=O)/C=C/c1cccc(F)c1 (stereo unspecified)	-18%	u	-29%	-12%	0%	-69*
COc1ccc(-c2cc(=O)oc3c4c(ccc23)OCN(Cc2ccccc2)C4)cc1	x	x	u	x	18µM*	x
CCOC(=O)c1ccc(S(=O)(=O)N2CCN(C(=O)CSc3nc4ccccc4o3)CC2)cc1	1%	u	12µM*	-6%	12µM*	0
SMILES	HT1080NT lethal	ELG1 DNA repair	TDP1 cell noCPT	HT1080 IDH1KD tx	TDP1 cell CPT	IL-1B inflam inh
Cc1cccc(N2C(=O)N(Cc3ccc(C(C)(C)C)cc3)c3ccccc3S2(=O)=O)c1	x	x	21µM*	x	u	x
CCOC(=O)C1=C(COC(=O)COc2ccccc2C#N)NC(=O)NC1C (stereo unspecified)	1%	u	-11%	3%	2%	33
COc1cccc(C(NC(C)=O)c2nc(-c3ccc(F)c(Cl)c3)cs2)c1 (stereo unspecified)	-6%	x	-25%	-13%	-14%	-23
C/C(=N\Nc1nc(C)cc(-c2ccccc2)n1)c1ccc(O)cc1	10µM*	u	4.6µM*	-14%	7.3µM*	-74*
NC(=O)c1ccsc1NC(=O)COC(=O)/C=C/c1ccccc1[N+](=O)[O-]	-5%	u	16µM*	-6%	u	19
COc1ccc(Cn2c(C)nc3c(c(=O)c4ccccc4n3C)c2=O)cc1	-1%	6%	u	-10%	-19%	-11
CCOc1ccc(Nc2cc(Nc3ccccc3OCC)nc(C=C(C#N)C#N)n2)cc1	4%	2%	-1%	13%	6%	24
CCC(C(=O)NC1CCCCC1)n1c(SCc2ccc(F)cc2)nc2ccncc21 (stereo unspecified)	0%	-13%	u	-12%	u	16
Cc1ccc(NC(=O)Cn2c(=O)n(Cc3ccco3)c(=O)c3ccc(C(=O)NC4CCCC4)cc32)c(C)c1	x	x	16µM*	x	16µM*	x
CN1CCN(C(=O)C2=C[C@H](c3ccc(C(F)(F)F)cc3)C[C@H](OCc3ccc(CO)cc3)O2)CC1	-4%	14%	u	0%	23µM*	-13
COc1cc(OC)c(N(C)C(=O)c2cc3c(s2)-c2ccccc2OC3)cc1Cl	x	x	23µM*	x	13µM*	x
CC1(C)C(=O)Nc2ccccc2N1C(=O)Cn1ncc(Cl)c(Cl)c1=O	-10%	u	23µM*	-25%	23µM*	-99*
Cc1cc(C)nc(N2CCC(C(=O)N3CCN(c4cc(Cl)ccc4C)CC3)CC2)n1	u	u	18µM*	u	u	-15
